Hits are enriched below; roughly 2.1% of the tested compounds scored in any of these assays.
TDP-43 yeast inh = TDP-43 toxicity inhibition in yeast; TDP-43 expressing yeast growth rescue, BacTiter-Glo, 24 h; Potency, µM (top dose mostly 46.1 µM), for the others: at the highest dose growth rescue (activation), most hits filed as activators; 410,000 compounds, 1.8% hits; AID 652104; also: % of control where 0% means no effect; nearly all actives have a fitted effect of over 50% in size
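Cell-based yeast growth screen: TDP-43 expression induced in galactose, inoculum OD600=0.02 after raffinose pregrowth to mid-log. Read-out BacTiter-Glo luminescence at 24 hr, 30 deg C; inhibition of toxicity seen as signal increase.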
Abeta rescue = A-beta toxicity reversal in yeast | yeast expressing A-beta42, growth rescue, OD600, 48 h; response scale: 0% DMSO, 100% iron-clioquinol control | Potency, µM (highest dose often 46.1 µM), hits mostly activators | 410,000 compounds, 0.063% hits; also: nearly all actives have a fitted effect of over 55% in size
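Growth rescue measured by 600 nm absorbance after 48 h yeast culture at 30 C with compound. Values normalized between DMSO and an equimolar ferric chloride plus clioquinol control.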
aSyn yeast inh = alpha-synuclein toxicity inhibition in yeast. Yeast expressing alpha-synuclein, growth rescue, BacTiter-Glo, 24 h. Potency, µM (series often up to 46.1 µM), inactives show at the top dose growth rescue (activation), hits mostly activators. 370,000 compounds, 0.14% hits. AID 652106; also: % of control where 0% means no effect; nearly all actives have a fitted effect of over 65% in size
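Rescue of yeast growth: cells expressing toxic alpha-synuclein, induced in galactose at OD600 0.02, incubated with compound 24 h at 30 C. ATP luminescence quantified growth; inhibitors of toxicity appear as activators.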
FUS yeast rescue = rescues growth of FUS-expressing yeast | 390,000 compounds, 0.24% hits | AID 1347120 | S. cerevisiae FUS-expressing, growth rescue, OD600, 24 h | Potency, µM (top dose mostly 76.6 µM), usual class: activators;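 also: plate controls were DMSO vehicle for no effect and reference control for full effect; nearly all actives have a fitted effect of over 55% in size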
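Cultures pregrown in 2.5% raffinose medium are shifted to minimal medium containing 2% galactose to express toxic FUS. Compounds are tested at several concentrations. After 24hr at 30C, growth is quantified at 600 nm absorbance.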
* hit, by the source's call; i = inactive; ? = inconclusive; . = not tested or not shown; [ ] = remark or other dose. Calls follow the shape of the dose curve; as a rule, active = well fitted curve in the direction sought with a large enough effect; inconclusive = small, poorly fitted or top-dose-only effect, or another doubt; inactive = no such curve, though single readings can be large; an effect the other way counts as inactive or inconclusive. Potency is read from the fitted curve at half-maximal effect.

SMILES	TDP-43 yeast inh	Abeta rescue	aSyn yeast inh	FUS yeast rescue
CSc1ncccc1C(=O)OCC(=O)NCCCc1ccccc1	18µM*	i	1%	i
COc1cccc(N/C=C/C(=O)c2ccc(OC)c(OC)c2)c1	2%	i	?	i
Clc1ccc2nc(-c3ccccc3)c(Cc3ccccc3)n2c1	0%	i	-22%	i
O=C(NCCc1csc(-c2ccc(C(F)(F)F)cc2)n1)c1cccs1	22µM*	i	-14%	?
COC1=C(Nc2ccc(OC)cc2)C(=O)c2ccccc2C1=O	18µM*	i	-16%	i
COc1ccc(Br)c(C(=O)OCC(=O)NC2CCCCCC2)c1	22µM*	i	16%	i
COc1ccc(NC(=O)Cc2ccccc2)cn1	25%	i	2%	i
COc1cccc(-c2nn(C)c3sc(C(=O)Nc4ccc5c(c4)OCCO5)cc23)c1	8%	i	11%	i
Cc1ccc(C)c(NC(=O)Cc2coc3cc(C)cc(C)c23)c1	5%	i	.	i
Cc1[nH]c2ccccc2c1C(=O)CCl	16µM*	i	2%	i
CCOC(=O)c1cnc2ccc(OCC)cc2c1N1CCN(c2ccccc2)CC1	18µM*	i	7%	?
COCCn1c(C)cc(O)c(C(c2ccccc2OC)N2CCCCC2)c1=O (configuration not stated)	12%	i	.	i
CCOC(=O)c1c(N)sc(C(N)=O)c1C	13%	i	2%	i
OCCCCC#Cc1c(-c2ccsc2)sc2ccccc12	14µM*	i	-34%	i
COc1ccccc1C(=O)O/N=C(\N)c1ccc(Cl)cc1	14µM*	i	-42%	i
COc1ccc(NC(=O)C2Cc3c(-c4ccncc4)ccnc3O2)cc1OC (configuration not stated)	23%	i	2%	i
COc1ccccc1C1CCN(C(=O)c2cccc([N+](=O)[O-])c2)CC1	16µM*	i	1%	i
Cc1cccc(N=Nc2c(C)nn(-c3ccccc3)c2N)c1C	20µM*	i	-20%	.
COc1ccc(OC)c(CCNC(=O)c2cnn(-c3ccccc3Cl)c2C2CCN(C(=O)OC(C)(C)C)CC2)c1	0%	i	.	i
COC(=O)c1ccc(COc2ccc(C(=O)c3ccccc3)cc2)o1	11µM*	i	-5%	i
COc1ccc2c(c1)OC[C@H]1[C@H]2N2C(=O)c3cc(OC)ccc3NC(=O)[C@@]2(C)[C@H]1c1ccccc1	5µM*	i	20%	i
O=C1CSC(=S)N1c1ccc(F)c(Cl)c1	25µM*	?	16%	i
COc1ccc(-c2noc(-c3ccc(N4CCCC4)c([N+](=O)[O-])c3)n2)cc1	-5%	i	.	i
Clc1ncccc1OCc1ccccc1	13µM*	i	3%	i
Nc1ccc(N2CCN(c3ccc(F)cc3)CC2)cc1	-12%	i	-3%	i
SMILES	TDP-43 yeast inh	Abeta rescue	aSyn yeast inh	FUS yeast rescue
Cc1ccc(NC(=O)c2ccccc2NC(=O)c2cccnc2)cc1	-7%	i	-5%	i
Cc1ccc(S(=O)(=O)NCCC(=O)Nc2ccc(C)cc2C(=O)c2ccccc2)cc1	22µM*	i	19%	i
CCCCOc1ccc(C(=O)Oc2ccc(C)nc2)cc1	-8%	i	-13%	i
CC1CCCC(C)N1CC(O)Cn1c2ccccc2c2ccccc21 (configuration not stated)	11µM*	i	6%	i
CCCOc1ccccc1N/C(=N/c1nc(C)cc(C)n1)NC(=O)COc1ccc(OC)cc1	2.2µM*	i	-26%	?
CCC1CN(C(=O)Nc2ccc(C)c(F)c2)c2ccccc2S1 (configuration not stated)	1%	i	.	i
CCOC(=O)c1cc(OC(=O)c2ccccc2)n(-c2ccccc2)n1	3%	i	3%	i
COc1ccccc1-c1csc(C(O)c2ccc(F)cc2)n1 (configuration not stated)	?	i	27%	i
COC(=O)CSc1ncc(S(=O)(=O)c2ccccc2)c(=O)[nH]1	-16%	i	3%	i
COC(=O)c1ccc(OCC2c3cc(OC)c(OC)cc3CCN2C(=O)c2cccc(C)c2)cc1 (configuration not stated)	25µM*	i	22%	?
Nc1cc(C(=O)O)c(N)c2c1C(=O)c1ccccc1C2=O	-34%	i	-29%	i
CC(=O)[C@H]1CC[C@H]2[C@@H]3CC=C4C[C@@H](O)CC[C@]4(C)[C@H]3CC[C@]12C	-4%	i	12%	i
O=C(N/N=C/c1cccc(F)c1)NC1CCCCC1	13µM*	i	14%	i
COc1ccc(NC(=O)COC(=O)c2ccc(OCc3c(C)noc3C)cc2)cc1OC	14%	i	10%	i
COC(=O)NNC(=O)c1ccc(C)c(Br)c1	20µM*	?	2%	.
COc1ccc(Cl)cc1NC(=O)CCS(=O)(=O)c1cccc2nonc12	-11%	i	.	i
Cc1ccc(NC(=O)C2CCN(c3nc(-c4ccc(C(C)C)cc4)no3)CC2)c(Cl)c1	0%	i	.	i
O=C(CCS(=O)(=O)c1cc2c(cc1Br)CCN2C(=O)C1CC1)N1CCN(c2ccccn2)CC1	.	.	.	i
COC1=C(Nc2ccc(O)cc2)C(=O)c2ccccc2C1=O	?	i	-12%	i
CN(Cc1ccccc1)C(=O)c1ccc(Cl)c([N+](=O)[O-])c1	-31%	i	2%	i
COc1ccc(CN2C(=O)c3cccnc3C2=O)cc1S(=O)(=O)N(C)Cc1ccco1	4%	i	1%	i
CCOc1ccc(N=C2SC(C(=O)Nc3ccccc3C#N)C(N)=C2C(=O)Nc2ccc(Cl)cc2)cc1 (configuration not stated)	25%	i	14%	35µM*
O=C1C(=O)c2ccc(-c3ccccc3)cc2-c2ccccc21	3.5µM*	i	-36%	i
CC(C)(C#N)Nn1cnnc1	-3%	i	-8%	16µM*
Fc1ccc(-c2nc3ccc(Cl)cn3c2Cc2ccccc2)cc1	35µM*	i	23%	i
CC(C)C(Cl)=NOC(=O)Nc1ccc(F)cc1	13µM*	i	-9%	.
COC(=O)c1cccc(-n2c(CCC(=O)O)ccc2-c2ccc(OC)cc2)c1	1%	i	.	i
COc1ccccc1Nc1nn2c(=O)c3ccc(C(=O)NC4CCC(C)CC4)cc3nc2s1 (configuration not stated)	7%	i	-6%	i
O=C(O)c1ccc(N2C(=O)CSC2=S)cc1	?	i	10µM*	i
COc1cccc(CNC(=O)c2ccc3oc(=O)n(Cc4ccccc4)c3c2)c1	25µM*	?	.	i
